LASV entry inh – inhibitors of Lassa virus binding or cell entry; Potency, µM (top dose mostly 37.9 µM), inactives show at the top dose activity change, negative = inhibition, hits mostly inhibitors; Lassa virus pseudotype entry inhibition, cell reporter; 300,000 tested, 1.2% active; calls by dose curve; tested in HEK293 cells; note: potency is the fitted concentration of half-maximal effect; nearly all actives have a fitted effect of over 50% in size
HCMV inh – blocks human cytomegalovirus replication; HFF cells, HCMV-luciferase reporter, 72 h; hits give low values; activity change, negative = inhibition, % at 57.5 µM; 410,000 tested, 4.5% active; AID 1259415; in the data active = activity change below about -60%; inconclusive = no clear call, values can overlap the other calls; inactive = above about -39%
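HFF cells seeded 16 h at 37C, treated with compounds, infected with luciferase-reporter HCMV at MOI 1 PFU/cell; luciferase read at 72 h post infection, normalized to buffer-only and Salinomycin controls.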
VACV Venus inh – vaccinia inhibition (Venus reporter); Vaccinia virus Venus reporter expression, fluorescence; Potency, µM (top dose mostly 36.5 µM), without a hit: at the top dose activity change, negative = inhibition, usual class: inhibitors; 330,000 tested, 0.46% active; calls by dose curve; tested in A549 cells; note: potency is the fitted concentration of half-maximal effect; nearly all actives have a fitted effect of over 30% in size
Vaccinia mCherry – vaccinia inhibition (mCherry reporter). Vaccinia virus mCherry reporter infection, fluorescence. Potency, µM (titrated, usually from 36.5 µM), for inactives: at the highest dose activity change, negative = inhibition, usual class: inhibitors. 310,000 tested, 0.63% active. AID 720579; calls by dose curve; tested in A549 cells; note: potency is the fitted concentration of half-maximal effect; nearly all actives have a fitted effect of over 35% in size
HCV inhibitor – inhibitors of hepatitis C virus infection. 340,000 tested, 3.4% active. Potency, µM (titrated, usually from 41.8 µM), for inactives: top-dose activity change, negative = inhibition, hits mostly inhibitors. AID 651820. Huh7.5.1 HCVcc-Cre infection, luciferase reporter, 44 h; active = well fitted inhibition curve with a large enough effect; inconclusive = small, poorly fitted or top-dose-only effect, or another doubt; inactive = no such curve, though single readings can be large or run the other way; note: potency is the fitted concentration of half-maximal effect
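Antiviral activity was scored by luciferase reporter output from cells infected with HCVcc-Cre (~0.5 moi) in presence of compound, 44 h infection period, cells seeded 1,000/well 4 h prior.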
MARV entry inh – inhibitors of Marburg virus binding or cell entry; Marburg virus pseudotyped entry inhibition, cell reporter; Potency, µM (titrated, usually from 37.8 µM), for inactives: at the top dose activity change, negative = inhibition, actives largely listed as inhibitors; 300,000 tested, 1.8% active; AID 540276; calls by dose curve; tested in HEK293 cells; note: potency is the fitted concentration of half-maximal effect
* hit, by the source's call; i = inactive; ? = inconclusive; nt = not tested or not shown; [ ] = dose if it differs, or a comment. Compounds with a hit are over-represented: about 7.8% of the library has one in this group of screens. % is set by controls: 0 for no effect and ±100 for the full control effect.

SMILES	LASV entry inh	HCMV inh	VACV Venus inh	Vaccinia mCherry	HCV inhibitor	MARV entry inh
CCc1nnc(NC(=O)c2nc(S(=O)(=O)Cc3ccc(C)cc3)ncc2Cl)s1	?	-100.7*	-12.9%	-8.0%	?	?
CC(=O)c1nn(-c2ccc(OC(F)(F)F)cc2)nc1Nc1ccc(C)cc1	-10.0%[46.1 µM]	-24.4	-6.6%	-5.3%	nt	5.1%[46.1 µM]
COc1ccc(OC)c(NC(=O)COC(=O)c2c3c(nc4ccccc24)CCCC3)c1	20.6µM*	-32.1	nt	nt	0.891µM*	5.17µM*
CC1(C)Cc2c(sc(NC(=O)COc3ccccc3)c2C#N)C(C)(C)N1	-9.0%	13.7	-23.9%	-10.4%	12.6µM*	0.7%
Cc1cc2cc(CNS(=O)(=O)c3ccc4ccccc4c3)ccc2n1C	nt	14.3	14.7%	-10.3%	9.3%	nt
COCCNc1nc(-c2ccccc2)nc2ccccc12	?	-29.8	-13.6%	i	?	?
O=C(Nc1ccc2nn(-c3ccccc3)nc2c1)c1ccc2c(c1)OCCO2	?	?	-28.9%	nt	7.08µM*	-19.7%[46.1 µM]
CC(C)CN1CCNC(=O)C1CC(=O)NCCc1ccc(C(F)(F)F)cc1 (stereo not drawn)	-9.2%[46.1 µM]	-101.5*	-3.8%	-33.2%	-6.0%	-10.2%[46.1 µM]
C=C(C)c1cccc(C(C)(C)NC(=O)NCc2ccc(OC)c(OC)c2)c1	0.4%	-34.6	nt	nt	11.2µM*	?
CC(NS(=O)(=O)OCC(Cl)(Cl)Cl)c1ccc(C(C)(C)C)cc1 (stereo not drawn)	nt	37.5	20µM*	11.2µM*	?	nt
Cc1cc(N2CCC(C(=O)NCCC(C)C)CC2)n2nc(C)c(-c3ccc(Cl)cc3)c2n1	23.1%[46.1 µM]	5.9	-6.7%	-2.1%	nt	-0.2%[46.1 µM]
c1ccc(-c2csc3ncnc(NCCN4CCOCC4)c23)cc1	-29.3%	-76.8*	?	-12.6%	11.2µM*	-12.2%
O=c1c(-c2ccco2)nc2ccccc2n1/C=C(/c1ccc(C(F)(F)F)cc1)n1c(=O)[nH]c2ccccc21	nt	1.5	nt	nt	nt	nt
CC(C)Oc1cccc(C(=O)NC(=S)N2CCN(c3ccc(C(F)(F)F)cc3[N+](=O)[O-])CC2)c1	?	-21.5	-36.0%	nt	?	?
COc1cccc(NC(=O)Nc2ccc3snnc3c2)c1	22.6%[46.1 µM]	-22.6	?	-27.7%	nt	?
Cc1sc2ncnc(N3CCC(C(=O)N(C)CC(=O)Nc4ccccc4Br)CC3)c2c1C	-26.7%	-63.0*	-25.4%	-21.2%	?	?
Oc1ccc(C[C@H]2CNC(=S)N2C[C@H]2CCCN2C[C@H](Cc2ccccc2)N2C[C@H](Cc3ccc(O)cc3)N(CC3CCCCCC3)C2=S)cc1	nt	?	-22.1%	-13.5%	nt	nt
COc1ccc(NC(=O)c2cc(-c3ccc(OC)c(OC)c3)nc3ccccc23)c(OC)c1	?	-75.1*	9.2%	2.5%	?	?
CCOC(=O)N1CCN(c2c(NCCCN(C)c3ccccc3)c(=O)c2=O)CC1	nt	-75.0*	0.4%	-29.0%	-0.6%	nt
Cc1cccc(C(=O)N2CCC(=O)N(C(COCc3ccccc3)Cc3ccccc3)CC2)c1 (stereo not drawn)	5.8µM*	-19.6	-19.2%	-23.3%	-20.3%	1.3%
CCn1nc(C(=O)Nc2ccc(Cl)c(S(=O)(=O)N3CCOCC3)c2)c2ccccc2c1=O	?	-10.0	-14.0%	i	11.2µM*	-16.7%[46.1 µM]
O=C1C(=O)N(CNc2ccccn2)c2ccccc21	?	-67.7*	nt	nt	-6.3%	?
Cc1ccc(OC(F)F)c(NC(=O)Nc2cccc(C(F)(F)F)c2)c1	?	-99.0*	nt	nt	10µM*	?
COc1cccc(-c2cc3nc4c(c(NCC(C)(C)CN(C)C)n3n2)CCCC4)c1	?	-69.1*	-23.6%	?	?	?
O=C(NCc1ccccn1)c1cnn(-c2ncc3c(n2)-c2ccccc2CC3)c1C1CC1	nt	nt	-8.7%	-14.1%	nt	nt
SMILES	LASV entry inh	HCMV inh	VACV Venus inh	Vaccinia mCherry	HCV inhibitor	MARV entry inh
Nc1ccc(C=O)cc1	nt	nt	-10.9%	-2.7%	nt	nt
O=C(Cc1cccs1)N[C@@H]1c2ccccc2CC[C@@H]1OCc1ccccc1	nt	-17.2	2.4%	i	6.4%	nt
Cc1cc(C(=O)NCC2CCC3(CCN(Cc4ccccc4C)CC3)O2)n(C)n1 (stereo not drawn)	nt	nt	-11.4%	-4.2%	nt	nt
O=[N+]([O-])c1ccc(/C=N/Nc2cc(Cl)nc(-c3ccccc3)n2)cc1	-12.9%	-28.0	0.5%	-3.0%	?	-12.8%
C=C1CCC[C@]2(C)C[C@H]3OC(=O)C(CNC(CC)CO)[C@H]3CC12 (stereo partly drawn)	-11.2%	-21.6	7.08µM*	7.08µM*	-5.5%	-6.8%
CCCN1CCN(CCNC(=O)Nc2ccc(OC)c(OC)c2)CC1	14.8%[46.1 µM]	8.4	3.5%	-2.6%	nt	-14.0%[46.1 µM]
CCCOc1ccc(C(=O)Nc2ccc3oc(-c4ccc(N(C)C)cc4)nc3c2)cc1	-3.3%[46.1 µM]	9.1	-8.4%	-8.7%	nt	nt
